# Eya2 inh – blocks the phosphatase activity of human Eya2; recombinant Eya2, OMFP fluorescence dephosphorylation (OMFP is methylfluorescein phosphate); 330,000 tested, 0.006% active; O00167; Potency, µM (series often up to 76.9 µM), usual class: inhibitors; AID 488837
# Target sequence (O00167 whole entry, looked up): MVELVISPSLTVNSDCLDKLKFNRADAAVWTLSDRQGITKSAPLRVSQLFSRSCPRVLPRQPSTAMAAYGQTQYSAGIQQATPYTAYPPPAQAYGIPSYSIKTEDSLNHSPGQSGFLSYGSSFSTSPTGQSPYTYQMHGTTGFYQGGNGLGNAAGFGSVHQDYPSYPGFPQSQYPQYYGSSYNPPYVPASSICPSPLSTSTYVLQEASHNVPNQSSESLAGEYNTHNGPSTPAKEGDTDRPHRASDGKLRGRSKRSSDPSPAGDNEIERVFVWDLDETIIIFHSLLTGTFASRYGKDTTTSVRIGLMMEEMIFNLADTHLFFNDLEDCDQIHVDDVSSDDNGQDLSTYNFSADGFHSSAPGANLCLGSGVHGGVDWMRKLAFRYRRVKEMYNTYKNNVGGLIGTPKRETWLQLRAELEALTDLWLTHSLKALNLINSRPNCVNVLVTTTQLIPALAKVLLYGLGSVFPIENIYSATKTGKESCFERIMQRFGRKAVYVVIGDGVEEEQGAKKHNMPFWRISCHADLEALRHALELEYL
#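 Eya2 (0.2 uM) preincubated 10 min at ambient with compound, then OMFP substrate added at 50 uM; 10 min reaction in 50 mM HEPES pH 7.5, 50 mM NaCl, 5 uM MgCl2, 0.05% BSA, 1 mM DTT. Fluorescence read at Ex 485/Em 525 nm.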
# D1 agonist – activates the human D1 dopamine receptor | P21728 | activation, % at 2 µM | 360,000 tested, 1% active | HEK293 T-REx D1 cells, calcium flux, agonist mode | AID 504660; in the data active = activation above about 30%
#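 Agonism was scored from calcium flux recorded over 180 s (1 read/s) after pintool compound addition, following a 10-cycle baseline. Cells were inducible force-coupled HEK293 TREx D1, plated overnight at 30 C and loaded with no-wash calcium dye.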
# D1 potentiator – human D1 dopamine receptor positive modulation | potentiation, % at 10 µM | 360,000 tested, 0.036% active | AID 504651 | HEK293 TREx D1 cells, calcium flux, dopamine EC20 potentiation; in the data active = potentiation above about 30%
# GALK inhibitor – galactokinase (human) inhibition | P51570 | Purified GALK, Kinase-Glo residual ATP luminescence | Potency, µM (top dose mostly 57.5 µM), hits mostly inhibitors | 270,000 tested, 0.007% active | AID 1868
#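 Quantitative HTS: GALK 5 nM, ATP 35 uM, galactose 100 uM, 1 h room temperature, then luciferase-based ATP detection.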
# D1 antag – blocks dopamine activation of the human D1 receptor. P21728. HEK293 TREx D1 cells, calcium flux, dopamine EC80; active compounds read low. activity change, negative = inhibition, % at 10 µM. 360,000 tested, 3.2% active. AID 504652; in the data active = activity change below about -30%
#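 Tetracycline-induced HEK293 Trex D1 cells, force-coupled to calcium, dye-loaded; compounds added and read 180 s, then EC80 dopamine added and calcium flux tracked kinetically another 180 s.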
# USP2a block – USP2a (human) protease inhibition. O75604. USP2 core, Ub-CHOP2 coupled fluorogenic reporter, 485/531. Potency, µM (titrated, usually from 38.3 µM), actives largely listed as inhibitors. 330,000 tested, 0.01% active
#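 USP2 core (10nM final) preincubated 30min RT with compound in 20mM Tris-HCl pH 8.0, 2mM CaCl2, 2mM beta-mercaptoethanol, 0.05% CHAPS; 25nM Ub-CHOP2 plus 25nM reporter substrate added, fluorescence (Ex485/Em531) read after 60min.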
# Numbers stand for hits; 0 = inactive; ? = inconclusive; - = no result shown; ! = a repeat was not active. Most compounds without a hit are left out; they make up all but 3.9% or so of the library. Unless noted, calls come from the whole dose curve; as a rule, active = well fitted inhibition curve with a large enough effect; inconclusive = small, poorly fitted or top-dose-only effect, or effect the other way; inactive = flat fitted curve, though single readings scatter.
SMILES,Eya2 inh,D1 agonist,D1 potentiator,GALK inhibitor,D1 antag,USP2a block
O=C1C2C3CC(C2C(=O)N1c1cccc(Cl)c1)[C@H](O)C3O (some centres not stated),0,0,0,0,0,0
CC(C)(C)n1nnnc1C(c1cccnc1)N1CCN(c2ccccn2)CC1 (configuration not stated),0,30.9,0,0,-60.4,0
CC(C)C(OC(=O)CNC(=O)c1ccccc1)C(=O)Nc1cc(C(F)(F)F)ccc1Cl (configuration not stated),-,0,0,-,0,-
CCc1nn(CC(=O)NC(C)CCc2ccccc2)c(=O)c2cc3c(OC)cccc3n12 (configuration not stated),-,0,0,-,0,-
CSc1cccc(NC(=O)C2CCN(S(=O)(=O)c3ccc4[nH]c5c(c4c3)CCCCC5)CC2)c1,-,0,0,-,0,-
O=C1CCC/C1=C\Nc1ccc(Cl)c([N+](=O)[O-])c1,0,0,0,0,-40,0
O=C(NC12CC3CC(CC(C3)C1)C2)c1ccc(Br)o1,0,0,0,0,0,0
O=C(COCc1cc(-c2cccs2)on1)NCc1ccc(F)cc1,-,0,0,-,0,-
CC(C)C[C@H]1CN=C(Nc2ccccc2)N1CCc1cccc(F)c1,0,-,-,-,-,0
COC(=O)c1sc(NC(=O)c2c(C)noc2C)nc1C,0,0,0,0,-33,0
Cc1cn2c(=O)cc(COC(=O)c3cccc(NC(=O)c4ccccc4Cl)c3)nc2s1,-,0,0,-,0,-
COc1ccc(NS(=O)(=O)c2ccc(N3CCCC3)c(N)c2)cc1,0,38.0,0,0,0,0
Cc1ccc2sc(N(CCCN(C)C)C(=O)CN3C(=O)c4ccccc4C3=O)nc2c1C,0,46,0,0,0,0
CC1CC(N(C(=O)c2ccc(Cl)cc2)c2ccccc2)c2ccccc2N1C(=O)c1ccco1 (configuration not stated),0,0,0,0,-45.8,0
COC(=O)Cn1cc(/C=N/NC(=O)c2ccc(C#N)cc2F)c2ccccc21,0,0,0,0,-39.1,0
Cc1ccc(-n2ncc3c(NCCCc4ccccc4)ncnc32)cc1,-,0,0,-,0,-
CN(C)c1ccc(C(C(=O)NCC2CCCO2)N(C(=O)c2snc(C(N)=O)c2N)c2ccccc2)cc1 (configuration not stated),0,0,0,0,0,0
COCCCNC(=O)Cn1c(=O)nc(-c2ccccc2)c2ccccc21,-,0,0,-,0,-
O=C(Nc1ncc([N+](=O)[O-])s1)c1cccc([N+](=O)[O-])c1,0,32,0,0,0,0
COc1ccc(Nc2ncnc3c2cnn3-c2cc(Cl)ccc2C)cc1OC,-,0,0,-,0,-
O=c1[nH]c(=O)n(CCO)c2nnn(Cc3ccccc3)c12,0,0,0,0,-31,0
COc1ccc(/C(C)=N/NC(=O)c2nnn(-c3nonc3N)c2-c2ccccc2)cc1,0,50,0,0,0,0
Cc1cccc2cc(CN(Cc3ccco3)C(=O)c3ccncc3)c(=O)[nH]c12,0,0,0,0,-70,0
Nc1nonc1C(=O)NCCNCc1ccccc1OCc1ccc(F)cc1,0,30,0,0,0,0
Cc1ccc(CN(C(=O)c2ccc(OCC(C)C)cc2)c2ccccn2)o1,-,0,0,-,0,-
SMILES,Eya2 inh,D1 agonist,D1 potentiator,GALK inhibitor,D1 antag,USP2a block
N=C1C(c2nc3ccccc3c(=O)[nH]2)=C(O)CN1CCO,0,0,0,0,0,0
CCOc1ccc(NC(=O)c2cn(C)c(=O)c3cc(OC)c(OC)cc23)cc1,-,0,0,-,0,-
O=C(CSc1ccc2nc(-c3ccccc3)cn2n1)Nc1ccccc1C(F)(F)F,-,0,0,-,-71,-
CCC(C)(C)C(=O)Nc1ncc(S(=O)(=O)c2ccc([N+](=O)[O-])cc2)s1,0,0,0,0,0,0
CC(C)N1CCc2c(sc(NC(=O)c3ccc(S(=O)(=O)N4CCc5ccccc54)cc3)c2C(N)=O)C1,0,32.1,0,0,0,0
C=CCOC(=O)C1=C[C@@H](c2coc3ccccc3c2=O)C[C@@H](OCc2ccc(CO)cc2)O1,0,0,0,0,-49,0
COC(=O)[C@@H]1C[C@H]2CC[C@H](O)C[C@H]2N1Cc1ccc(C(C)(C)C)cc1,0,0,0,0,-34,0
CCCC(C)C(=O)Nc1ncc(S(=O)(=O)c2ccc([N+](=O)[O-])cc2)s1 (configuration not stated),0,59,0,0,-68,0
NCC(c1ccccc1Cl)c1c[nH]c2ccccc12 (configuration not stated),0,0,0,0,0,0
CN(C)c1ccc(P(=O)(OCc2ccccc2)C(O)c2cccnc2)cc1 (configuration not stated),0,0,0,0,0,0
CCOc1ccc(S(=O)(=O)N2CCN(Cc3ccccc3)CC2)cc1,0,0,0,0,-39,0
CC(NC(=O)c1cc2ccccn2n1)c1ccccc1 (configuration not stated),-,0,0,-,0,-
O=C(Cc1cccs1)Nc1nc(-c2ccc(F)c(F)c2)cs1,0,0,0,0,0,0
O=C(NCc1ccc2c(c1)OCO2)c1nc(S(=O)(=O)Cc2ccccc2)ncc1Cl,0,0,0,0,0,0
O=C(NC(=S)Nn1cnnc1)c1ccccc1Cl,0,0,0,0,0,0
CCNc1nc(C#N)nc2c1ncn2-c1cccc(Cl)c1,-,0,0,-,0,-
O=C1[C@@H]2C(c3ccc(F)cc3)=NO[C@@H]2C(=O)N1Cc1ccccc1,0,0,0,0,0,0
COC(=O)C1=C(c2ccccc2)c2ccccc2S(=O)(=O)N1CC(=O)Nc1ccccc1Cl,-,0,0,-,0,-
CCN1CCc2c(OCc3ccccc3)cccc2C1=O,0,0,0,0,-38,0
Cc1cccc2c1-c1sc(C(=O)Nc3cccc([N+](=O)[O-])c3C)cc1CO2,0,31,0,0,0,0
C#CCOCCOCCOCCNc1nc(N2CCN(C(=O)CCCCCCCCCCNC(=O)[C@H](CO)n3cc(CCCSC)nn3)CC2)nc(N2CCN(C(=O)CCCCCCCCCCNC(=O)[C@H](CCCCN)n3cc(CCO)nn3)CC2)n1,0,-,-,-,-,0
Cc1cc2cc(CNC(=O)Cc3ccc([N+](=O)[O-])cc3)ccc2n1C,0,0,0,0,-31.2,0
Cc1ccc(NC(=O)CN(C)C(=O)Cn2ccsc2=N)cc1,0,0,0,0,0,0
O=C(c1ccccc1)N1CCN(C(=O)c2ccc3c(c2)OCCO3)CC1,0,0,0,0,-39,0
Cc1ccc(C(=O)NCC(c2ccc3c(c2)OCO3)N2CCN(C)CC2)cc1C (configuration not stated),-,0,0,-,0,-
